ChEMBL document CHEMBL3433997, “St. Jude Leishmania screening dataset” (2016)

Target: Solute carrier family 2, facilitated glucose transporter member 1 (Homo sapiens) (UniProt P11166)
Assay: ST_JUDE_LEISH: Cytotoxicity at 2uM final concentration against transgenic Leishmania Mexicana promastigotes LmGLUT1 that are glucose transport deficient and complemented with the human glucose transporter GLUT1. Activity is measured by DNA content using SYBR green in vitro
Assay type: functional

Chain of Solute carrier family 2, facilitated glucose transporter member 1 (Homo sapiens) (P11166 whole entry): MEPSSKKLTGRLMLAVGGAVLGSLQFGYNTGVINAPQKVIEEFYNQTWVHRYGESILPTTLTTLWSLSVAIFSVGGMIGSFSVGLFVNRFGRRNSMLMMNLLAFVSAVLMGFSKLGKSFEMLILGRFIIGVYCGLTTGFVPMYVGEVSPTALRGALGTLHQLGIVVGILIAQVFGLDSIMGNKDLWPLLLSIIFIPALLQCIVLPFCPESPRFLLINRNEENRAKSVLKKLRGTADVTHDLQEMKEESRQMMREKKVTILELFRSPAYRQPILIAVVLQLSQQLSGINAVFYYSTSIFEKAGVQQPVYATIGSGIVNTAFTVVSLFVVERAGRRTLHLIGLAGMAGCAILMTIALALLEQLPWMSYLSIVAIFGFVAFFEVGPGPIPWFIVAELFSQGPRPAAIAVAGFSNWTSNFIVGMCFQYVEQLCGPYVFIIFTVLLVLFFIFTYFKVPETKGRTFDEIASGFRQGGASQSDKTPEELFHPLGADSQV

SMILES | inhibition [%]
CCN1CCN(c2cc(C)c3cc(NC(=O)c4ccc(N(CC)CC)cc4)ccc3n2)CC1 | -0.29
COc1ccc(C2C(C(=O)OC3CCCC3)=C(C)NC3=C2C(=O)CCC3)cc1Br (stereo not given) | 1.02
CNCc1ccc(-c2cccc(CNCc3ccc(-c4ccccc4)cc3)c2)c(C(=O)OC)c1 | 1.39
CC(C)Oc1cc2c(cc1NS(=O)(=O)c1ccc(-c3ccc(Cl)s3)cc1F)CCN(C)CC2 | 39.9
CCN1C(=O)C(CC(=O)Nc2cccc(Cl)c2)N(Cc2ccc(OC)c(OC)c2)C1=S (stereo not given) | 0.59
Cc1cc(=NN=Cc2cccc(Cl)c2)c2ccc(F)cc2[nH]1 | 0.61
Cc1ccc(Cn2ncc(NC3CCNCC3)c(Cl)c2=O)cc1NC(=O)Nc1ccc(-c2ccccc2)cc1 | 5.14
CCOCCCNc1sc(S(=O)(=O)c2ccccc2)nc1S(=O)(=O)c1ccc(C)cc1 | 8.93
CC(C)CN1CCCN(Cc2cccc(NC(=O)c3ccc(-c4ccccc4)cc3)c2)CC1 | 0.53
CCCCCCCN(Cc1ccc(OC(C)(C)C(=O)OCC)cc1)C(=O)Nc1ccccc1OC(F)(F)F | 0
CC(C)C[C@@H](NC(=O)OC(C)(C)C)C(=O)Nc1ccc(Cc2ccc(NC(=O)[C@@H](CC(C)C)NC(=O)OC(C)(C)C)cc2)cc1 | 3.6
COc1ccc(CNC(=O)NC2CCN(c3ccnc(Nc4cc(OC)c(OC)c(OC)c4)n3)C2)cc1 (stereo not given) | 1.55
CC[C@@H]([C@@H](Cc1cc2ccccc2s1)C(=O)N[C@@H](CCCCNC(=O)OCc1ccccc1)C(=O)Nc1ccccn1)N(O)C=O | 5.52
CNC(=N)c1ccc(NC(=O)c2ccc(C(=O)Nc3ccc(C(=N)NC)cc3)cc2)cc1 | 1.44
CC1(C)NC(N)=NC(=N)N1OCCSCc1cc(Cl)sc1Cl | 6.6
CC(C)(C)c1ccc2[nH]c(-c3ccc(/C=C/C(=O)NCc4ccc(Cl)c(Cl)c4)cc3)nc2c1 | 6
COc1c(OC)c(OC)c2ccccc2c1CNCCCCCCNCc1c(OC)c(OC)c(OC)c2ccccc12 | 7.56
CCC(C)c1ccc(Nc2nc(C)cc(N(CC)CCCN3CCCCC3)n2)cc1 (stereo not given) | -1.09
COc1cc(C(=O)Nc2cccc(-c3nc4ccccc4[nH]3)c2)ccc1OC(C)=O | -0.73
C=C[C@H]1CN(CCCCCCC)CC[C@H]1CC(O)Cc1ccnc2cc(O)c(OC)cc12 (stereo not given in full) | -1.66

SMILES | inhibition [%]
CCOC(=O)c1c(NC(=O)c2ccccc2)sc2c(O)c(CN(CC)CC)ccc12 | 12
Cc1cc(N2CCCC2)nc(Nc2ccc(NC(=O)Nc3ccccc3)cc2)n1 | 2.65
Cc1cc(N(C)C)nc(Nc2ccc(NC(=O)c3ccccc3C)cc2)n1 | 11.4
COc1ccc(CCn2c(C3CCCCC3)nc3oc4ccccc4c(=O)c3c2=O)cc1 | 3
CCCC(C)N(Cc1ccc(C(C)(C)C)cc1)C(=O)c1ccc(OC)cc1 (stereo not given) | 9.4
CCCC(CNCc1cccc(OC(F)(F)F)c1)CNc1cc(=O)c2ccccc2[nH]1 (stereo not given) | 3.23
Cc1cccc2nc(-c3cccc(-c4cccc(NC(=O)Nc5cccc(C#N)c5)c4)c3)[nH]c12 | 11.2
CCSc1ccccc1COc1c(C)nc(N)nc1N | 6.84
O=C(Nc1ccc2c(c1)OCO2)NC1CCN(c2ccnc(NCc3ccc(F)cc3)n2)CC1 | 2.05
O=C(NCc1cccc(C(F)(F)F)c1)c1ccc(CNC(=O)c2ccc(O)c(-c3ccc(Cl)c(Cl)c3)c2)cc1 | 5.02
O=C(/C=C/c1ccc(Cl)c(Cl)c1)NCCCCCN1CCC(NC(=O)c2ccc(F)cc2F)CC1 | -3.32
COc1cc(NC(=O)N2CCc3ccc(OCCC4CCCN4C)cc32)cc(C(F)(F)F)c1 (stereo not given) | -0.5
c1ccc(CCNc2ccnc(Nc3ccc4[nH]nnc4c3)n2)cc1 | 14.1
CC(c1cccc(S(=O)(=O)NCc2ccc(Cl)cc2Cl)c1)N1CCC(N2CCCCC2)CC1 (stereo not given) | 8.44
O=[N+]([O-])c1cccc(C=NNc2nc(=Nc3ccccc3)[nH]c(=Nc3ccccc3)[nH]2)c1 | 4.34
Cc1nc(C)c(C2CCC(c3ccc(Cl)cc3)CC2)c(O)c1Cl (stereo not given) | 5.98
Cc1cc2nc(-c3ccc(C(=O)NCc4cccc(C(F)(F)F)c4)cc3)[nH]c2cc1C | -0.3
CCCCCN1CCCC(CNS(=O)(=O)c2ccc(C(=O)Nc3ccc(C(F)(F)F)cc3)cc2)C1 (stereo not given) | -1.01
Oc1cc2c(cc1CN1CCN(Cc3ccccc3F)CC1)CCC2 | 1.19
CN1CCN(c2ccnc3cc4c(cc23)N(C(=O)Nc2ccc3c(c2)CCCC3=O)CC4)CC1 | 1.37

Target: Hexose transporter 1 (Plasmodium falciparum) (UniProt O97467)
Assay: ST_JUDE_LEISH: Cytotoxicity at 2uM final concentration against transgenic Leishmania Mexicana promastigotes LmPfHT that are glucose transport deficient and complemented with the Plasmodium falciparum hexose transporter. Activity is measured by DNA content using SYBR green in vitro
Assay type: functional

SMILES | inhibition [%]
CCN1CCN(c2cc(C)c3cc(NC(=O)c4ccc(N(CC)CC)cc4)ccc3n2)CC1 | 2.18
COc1ccc(C2C(C(=O)OC3CCCC3)=C(C)NC3=C2C(=O)CCC3)cc1Br (stereo not given) | -0.27
CNCc1ccc(-c2cccc(CNCc3ccc(-c4ccccc4)cc3)c2)c(C(=O)OC)c1 | 2.72
CC(C)Oc1cc2c(cc1NS(=O)(=O)c1ccc(-c3ccc(Cl)s3)cc1F)CCN(C)CC2 | 5.23
CCN1C(=O)C(CC(=O)Nc2cccc(Cl)c2)N(Cc2ccc(OC)c(OC)c2)C1=S (stereo not given) | 4.35
Cc1cc(=NN=Cc2cccc(Cl)c2)c2ccc(F)cc2[nH]1 | 1.03
Cc1ccc(Cn2ncc(NC3CCNCC3)c(Cl)c2=O)cc1NC(=O)Nc1ccc(-c2ccccc2)cc1 | 9.28
CCOCCCNc1sc(S(=O)(=O)c2ccccc2)nc1S(=O)(=O)c1ccc(C)cc1 | 8.79
CC(C)CN1CCCN(Cc2cccc(NC(=O)c3ccc(-c4ccccc4)cc3)c2)CC1 | 0.24
CCCCCCCN(Cc1ccc(OC(C)(C)C(=O)OCC)cc1)C(=O)Nc1ccccc1OC(F)(F)F | -1.12
CC(C)C[C@@H](NC(=O)OC(C)(C)C)C(=O)Nc1ccc(Cc2ccc(NC(=O)[C@@H](CC(C)C)NC(=O)OC(C)(C)C)cc2)cc1 | 3.72
COc1ccc(CNC(=O)NC2CCN(c3ccnc(Nc4cc(OC)c(OC)c(OC)c4)n3)C2)cc1 (stereo not given) | 5.45
CC[C@@H]([C@@H](Cc1cc2ccccc2s1)C(=O)N[C@@H](CCCCNC(=O)OCc1ccccc1)C(=O)Nc1ccccn1)N(O)C=O | 4.31
CNC(=N)c1ccc(NC(=O)c2ccc(C(=O)Nc3ccc(C(=N)NC)cc3)cc2)cc1 | 2.97
CC1(C)NC(N)=NC(=N)N1OCCSCc1cc(Cl)sc1Cl | 7.38
CC(C)(C)c1ccc2[nH]c(-c3ccc(/C=C/C(=O)NCc4ccc(Cl)c(Cl)c4)cc3)nc2c1 | 6.31
COc1c(OC)c(OC)c2ccccc2c1CNCCCCCCNCc1c(OC)c(OC)c(OC)c2ccccc12 | 7.58
CCC(C)c1ccc(Nc2nc(C)cc(N(CC)CCCN3CCCCC3)n2)cc1 (stereo not given) | 0.87
COc1cc(C(=O)Nc2cccc(-c3nc4ccccc4[nH]3)c2)ccc1OC(C)=O | 2.19
C=C[C@H]1CN(CCCCCCC)CC[C@H]1CC(O)Cc1ccnc2cc(O)c(OC)cc12 (stereo not given in full) | -0.12

SMILES | inhibition [%]
CCOC(=O)c1c(NC(=O)c2ccccc2)sc2c(O)c(CN(CC)CC)ccc12 | 5.42
Cc1cc(N2CCCC2)nc(Nc2ccc(NC(=O)Nc3ccccc3)cc2)n1 | 2.28
Cc1cc(N(C)C)nc(Nc2ccc(NC(=O)c3ccccc3C)cc2)n1 | 17.1
COc1ccc(CCn2c(C3CCCCC3)nc3oc4ccccc4c(=O)c3c2=O)cc1 | 5.28
CCCC(C)N(Cc1ccc(C(C)(C)C)cc1)C(=O)c1ccc(OC)cc1 (stereo not given) | 10.6
CCCC(CNCc1cccc(OC(F)(F)F)c1)CNc1cc(=O)c2ccccc2[nH]1 (stereo not given) | 3.46
Cc1cccc2nc(-c3cccc(-c4cccc(NC(=O)Nc5cccc(C#N)c5)c4)c3)[nH]c12 | 10.1
CCSc1ccccc1COc1c(C)nc(N)nc1N | 6.09
O=C(Nc1ccc2c(c1)OCO2)NC1CCN(c2ccnc(NCc3ccc(F)cc3)n2)CC1 | 2.3
O=C(NCc1cccc(C(F)(F)F)c1)c1ccc(CNC(=O)c2ccc(O)c(-c3ccc(Cl)c(Cl)c3)c2)cc1 | 2.57
O=C(/C=C/c1ccc(Cl)c(Cl)c1)NCCCCCN1CCC(NC(=O)c2ccc(F)cc2F)CC1 | 5.55
COc1cc(NC(=O)N2CCc3ccc(OCCC4CCCN4C)cc32)cc(C(F)(F)F)c1 (stereo not given) | 0.15
c1ccc(CCNc2ccnc(Nc3ccc4[nH]nnc4c3)n2)cc1 | 13.9
CC(c1cccc(S(=O)(=O)NCc2ccc(Cl)cc2Cl)c1)N1CCC(N2CCCCC2)CC1 (stereo not given) | 4.33
O=[N+]([O-])c1cccc(C=NNc2nc(=Nc3ccccc3)[nH]c(=Nc3ccccc3)[nH]2)c1 | 7.8
Cc1nc(C)c(C2CCC(c3ccc(Cl)cc3)CC2)c(O)c1Cl (stereo not given) | 56.3
Cc1cc2nc(-c3ccc(C(=O)NCc4cccc(C(F)(F)F)c4)cc3)[nH]c2cc1C | -2.94
CCCCCN1CCCC(CNS(=O)(=O)c2ccc(C(=O)Nc3ccc(C(F)(F)F)cc3)cc2)C1 (stereo not given) | -0.37
Oc1cc2c(cc1CN1CCN(Cc3ccccc3F)CC1)CCC2 | -1.37
CN1CCN(c2ccnc3cc4c(cc23)N(C(=O)Nc2ccc3c(c2)CCCC3=O)CC4)CC1 | 1.56
